Activity calls are given as the source filed them. The calls were made as follows: active = hit-call score of the fitted dose curve at least 0.9, where 1 is the maximum; inactive = score below 0.9.

From PubChem BioAssay (EPA / NIEHS) come the findings set out here.

This assay can be described thus: CCTE_Simmons_MITO_inhib_resp_rate: CCTE's HepG2 Seahorse XF Respirometric Screening Assay at Inhibited Respiratory State [full ETC block], Simmons Lab (AID 2284006). The settings on record: actives raise or lower the signal. The protocol:
CCTE_Simmons_MITO is cell-based, respirometric assay using HepG2 cells and a Seahorse XF Analyzer to measure oxygen consumption rates over four temporal phases spanning a total of 72 minutes: pre-injection (pre-treatment), basal (following test compound injection), maximal (following FCCP uncoupler injection), and inhibited (following rotenone/antimycin A injection)CCTE_Simmons_MITO_inhib_resp_rate is one of 4 assay components calculated from the CCTE_Simmons_MITO assay. It is designed to make measurements of inhibited respiration using a form of respirometric reporter, as detected with […] signals by Seahorse XF96 technology. Data from the assay component CCTE_Simmons_MITO_inhib_resp_rate was analyzed at the endpoint, CCTE_Simmons_MITO_inhib_resp_rate_OCR, with bidirectional fitting relative to DMSO as the negative control and baseline of activity. Using a type of respirometric reporter, measures of inhibited respiration for gain or loss-of-signal activity can be used to understand cellular oxygen consumption as it relates to cellular respiration. To generalize the intended target to other relatable targets, this assay endpoint is annotated to the mitochondria intended target family, where the subfamily is respiration.
Test chemicals were administered as a titrated series of 7 concentrations from 125 nM up to 100 uM [final] prior to kinetic endpoint detection at 6 minute intervals [3 min mix followed by 3 minutes measure] for 72 minutes. Three biological replicates of technical singles were run for every chemical concentration tested. Dimethylsulfoxide [DMSO] was used as the vehicle control. The electron transport chain inhibitor fenpyroximate was used as the positive control for decreased basal respiration and was administered as a titrated series of 6 concentrations from 250 nM up to 2.75 uM [final] with technical triplicates for the top concentration only. The uncoupler 2,4-dintirophenol was used as the positive control for increased basal respiration and was administered as a titrated series of 6 concentrations from 938 nM up to 40 uM [final] with technical triplicates for the top concentration only. A Seahorse XF Analzyer is required to measure the response.
Turning to `CC(C)=CCCC(C)=CC=O`, the outcome was inactive.

On to `CC(C)c1cccc(C(C)C)c1N1C(=O)c2ccc(O)cc2C1=O`, for which the outcome was inactive.

Regarding `C=CCCCCCCCCC(=O)O`, the molecule was classed as inactive.

For `COc1ccc2sc(C(=O)Nc3nnn[nH]3)c(OC(C)C)c2c1`, the outcome was inactive.

On to `O=c1[nH]c2ccc(S(=O)CCN3CCC(Cc4ccc(F)cc4)CC3)cc2o1` (configuration not stated), for which the result was inactive.

Take `CCOC(=O)c1ccc(C2CCC(NC[C@H](O)COc3ccc(O)c(NS(C)(=O)=O)c3)CC2)cc1` (some centres not stated): the outcome was inactive.

For `COc1ccc(/C=C/S(=O)(=O)NC(=O)c2ccc(C)cc2Cl)cc1`, the call was inactive.

In the case of `CCCCCCc1ccc(O)cc1O`, the outcome was inactive.

One may read the AC50 as the concentration at which the activity in the assay is half-maximal. With `Nc1cccc(N)c1`, the AC50 is 28.7 µM (active).

For `Fc1ccccc1[C@@H](F)COC1CCC(Nc2ncnc3[nH]ncc23)CC1` (some centres not stated), the outcome was inactive.

As for `CCOc1cccc(-n2cc(C(=O)N3CCN(c4cc(C(=O)O)c5ccccc5c4)CC3)nc2-c2ccc(C)cc2)c1`, the molecule was called inactive.

Turning to `Cn1c(=O)cc(Oc2ccc(F)cc2F)c2cnc(NCC(C)(C)O)nc21`, the call was inactive.

For `Cc1[nH]cnc1C[C@H]1CCc2c(C)c3ccccc3n2C1=O`, the result was inactive.

Consider `CC(C)CC(C)(O)C#CC(C)(O)CC(C)C` (configuration not stated), for which the outcome was inactive.

As for `CCOC(=O)COc1ccc2c(c1)CC(NCC(O)c1cccc(Cl)c1)CC2` (configuration not stated), the molecule was called inactive.

On to `O=C(O)c1cccc(N(Cc2cccnc2)c2ccc(OC(F)F)c(OC(F)F)c2)c1`, for which the outcome was inactive.

As to `CC(C)=CCC/C(C)=C/CO`, the call was inactive.

`O=C(CCCCCCCCc1cccnc1)N1CCC(C=C(c2ccccc2)c2ccccc2)CC1`: the molecule was called inactive.

For `CCn1nc(Cc2ccccc2)cc1C1CCN(C[C@H]2C[C@H](N(C)[C@@H](C(=O)O)C(C)C)C[C@@H]2c2cccc(F)c2)CC1`, the molecule was called inactive.

As for `Cc1c(-c2cccnc2)c2ccccc2n1CCCCC(=O)O`, the result was inactive.

For `COc1cccc(-c2ccc(/C=C\CN3CCCCCC3)cc2Cl)c1`, the outcome was inactive.

Take `Cc1ccc(N)cc1O`: the AC50 was 39.1 µM (active).
